High-throughput results: PubChem, several laboratories
Shown are actives, neighbours in structure and some others; about 5.4% of the full set was active somewhere.
NR0B1 inh – NR0B1 (DAX1) inhibition; HEK293 Gal4-DAX1 luciferase reporter, luminescence; P51843; 340,000 tested, 0.99% active; AID 504766; inhibition, % at 6.75 µM;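 active = inhibition above the mean over all tested compounds plus 3 SD, cut at about 4.2% in these data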;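 also: 0% = DAX1-transfected cells with DMSO and 100% = empty-vector control cells with DMSO; inhibition shows as a rise in luminescence from relieved DAX1 repression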
HSF1 activator – increases HSF-1 driven luciferase reporter signal. NIH3T3-HGL HSF-1 luciferase reporter, MG132, 8 h; 100% = twice DMSO control signal. 300,000 tested, 1.7% active. AID 504408. activation, % at 9 µM;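 active = mean replicate activation of at least 50% with a set share of replicates each reaching 50%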;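 also: 0% = median of the neutral control wells and 100% = twice that signal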
AHR activator – activators of human aryl hydrocarbon receptor; P35869; activation, % at 5 µM; 320,000 tested, 2.5% active; AHR-responsive luciferase reporter cells, luminescence; in the data active = activation above about 47%;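 also: 0% = vehicle wells and 100% = reference agonist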
GAA850 FXN act – activators of GAA850 frataxin (FXN) promoter. activation, % at 6 µM. HEK293 lucGAA850 FXN promoter luciferase reporter, 24 h; percent of 10 µM SAHA response. AID 540364. 360,000 tested, 0.56% active;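 active = activation above the average of all compounds screened plus 3 SD, cutoff fixed separately per campaign, cut at about 7.5% in these data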;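 also: 0% = DMSO wells and 100% = 10 µM SAHA wells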
HSF1 inhib – HSF1 inhibition. 300,000 tested, 0.77% active. AID 2098. activity change, negative = inhibition, % at 7.5 µM (by protocol). NIH3T3-HGL HSE-luciferase, MG132-induced, luminescence 8 h; stronger effect = lower value;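 active = more than half of replicate wells show activity change below -50%, luminescence cut by over half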;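 also: luciferase reports HSF-1 transcriptional activity via heat shock element; 0% = median of DMSO wells and -100% = zero luminescence signal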
Starred values were filed as active, the others as inactive; / = no result shown.

SMILES | NR0B1 inh | HSF1 activator | AHR activator | GAA850 FXN act | HSF1 inhib
COc1ccc(Cn2c(C3CC3)nc3ccc(NC(=O)c4cccnc4)cc3c2=O)cc1 | 0 | -33 | 26 | -3 | -14
O=c1c(Cl)c(Cl)cnn1-c1ccccc1 | 1 | -96 | / | -7 | -96*
CC1CN(C(=O)CCC(=O)NCCCN2CCN(Cc3ccccc3)CC2)c2cc(Cl)ccc2O1 (centres undefined) | 0 | 6 | 1 | 0 | 1
Cc1ccc(C)c(NC(=O)COC(=O)c2nc(Cl)ccc2Cl)c1 | 0 | / | 11 | -1 | /
O=c1cc(CSc2ccc(Cl)cc2)nc(N2CCCCC2)[nH]1 | 1 | 65* | 3 | 0 | 17
CCc1ccc(NC(=O)c2c(C(=O)Nc3ccccc3)sc3nc(C)cc(=O)n23)cc1 | 0 | 4 | 4 | -1 | -4
CCC(O)(CC)C(=O)N/N=C/c1cc(Br)cc(Br)c1O | 4 | -8 | 2 | -3 | -4
N#CC1=C(O)C(c2ccccc2)n2c1nc(=O)c1ccccc12 (centres undefined) | 7.3* | 1 | 0 | 2 | 7
O=C(Nc1ccc(Nc2ccccc2)cc1)c1cc([N+](=O)[O-])ccc1Cl | -1 | 134* | -5 | -6 | 107
Cc1cc(OCc2nc(-c3cccs3)no2)cc(C)c1Cl | 1 | 17 | 1 | 2 | 18
COc1ccc(Nc2nccc3c2nnn3C)cc1 | 3 | 38 | 62* | 1 | 11
O=c1[nH]nc(Cc2ncc(C(F)(F)F)cc2Cl)c2ccccc12 | 0 | 1 | 2 | 1 | -1
O=C1CCc2cc(S(=O)(=O)N3CCC(C(=O)NCCC4=CCCCC4)CC3)ccc2N1 | 6.2* | / | -3 | -1 | /
C=CCNC(=S)N/N=C/c1ccc(-c2ccc(Cl)cc2Cl)o1 | 0 | -9 | 61* | 0 | -3
Cc1cc(C(=O)CSc2nc3ccc(Cl)cc3[nH]2)c(C)n1CC1CCCO1 (centres undefined) | -3 | -1 | 29 | -3 | 2
O=S(=O)(c1ccc(NC(=S)NCc2ccncc2)cc1)N1CCCCC1 | 0 | 27 | -1 | 0 | 3
CC(=O)NCCNc1nc2c(-c3cccc(C)c3)nnn2c2ccccc12 | 0 | 7 | 44 | 0 | 1
O=C(N/N=C/c1cc2c(cc1Br)OCO2)c1ccccn1 | / | 60* | 36 | 3 | 31
CCCOc1ccc(N2C(=O)CC(N(CCc3ccc(OC)c(OC)c3)C(=S)Nc3ccccc3)C2=O)cc1 (centres undefined) | 0 | -7 | 1 | 7 | 2
Nc1nc2c(-c3ccc(Br)cc3)nnn2c2ccccc12 | 4 | 56* | 54* | 6 | 16
CC(C)c1nnc(NC(=O)c2nc(S(=O)(=O)Cc3ccc(F)cc3)ncc2Cl)s1 | -1 | -87 | 1 | -9 | -84*
CCCn1c(SCC(=O)c2cc(OC)ccc2OC)nnc1C(C)C | 0 | 90* | 7 | 0 | 48
Cc1ccc(C(=O)CC(=O)c2cccc(F)c2)c(O)c1 | -2 | 8 | 19 | 1 | 11
CC(C)(C)c1ccc(/C=C(\c2nc3ccccc3[nH]2)S(=O)(=O)c2ccccc2)cc1 | -4 | 57* | -2 | -7 | 60
C(=Nn1cnnc1)c1ccc2c(c1)CCC2 | 1 | / | / | 0 | /
SMILES | NR0B1 inh | HSF1 activator | AHR activator | GAA850 FXN act | HSF1 inhib
Cc1cc(C(=O)N/N=C/c2ccc3c(c2)OCO3)c(C)n1-c1ccc(F)cc1 | -1 | -6 | 7 | 2 | -3
O=C(NCC(O)c1ccccc1)c1ccccc1 (centres undefined) | 4.3* | 26 | 13 | 2 | 10
Clc1ccc(Cn2ccc(-c3ccc4c(c3)OCO4)n2)cc1Cl | 0 | 25 | 51* | 2 | 12
Cc1ccc(S(=O)(=O)NCCC(=O)N2CCN(S(=O)(=O)c3ccccc3)CC2)cc1C | -1 | -65 | 0 | 1 | -55*
O=C(c1cccs1)N1CCN(C(=O)c2cccs2)C1=S | 0 | / | / | -8 | /
O=C(CC(=O)Nc1ccccc1)Nc1ccccc1 | 4.3* | 17 | 11 | 3 | -3
Cn1nc(C(=O)Nc2cccc(Cl)c2)cc1C(=O)Nc1cccc(Cl)c1 | -1 | 4 | -4 | 0 | 4
CC1=C(C(=O)Nc2ccccc2C(=O)NC2CCC(C)CC2)SCCO1 (centres undefined) | 0 | 11 | 3 | 2 | 12
O=C(CCN1CCC(c2cccs2)=N1)c1cccs1 | / | 65* | 9 | 2 | 38
CCOc1ccc(-c2noc(-c3ccncc3)n2)cc1OCC | 0 | 4 | 6 | 1 | 1
CCCOP(=O)(OCCC)C(Nc1ccc(C(C)C)cc1)c1ccc([N+](=O)[O-])cc1 (centres undefined) | 1 | -43 | 60* | -2 | -42
O=C(Nc1ncc2c(n1)-c1ccccc1OC2)c1ccc(F)cc1 | -1 | -10 | 55* | -2 | 1
